Results taken from PubChem BioAssay AID1063 (University of Pittsburgh Molecular Library Screening Center, 2008).
In all, about 200,000 compounds went through this assay and about 18,000 (9%) were called active. The sample as a whole holds a higher share of actives than the screen did. Unmarked numbers belong to inactive results. Cut-off read from the data, not from the text of the source: active = inhibition above about 50%; inactive = the rest.

Assay: antileishmanial activity against promastigotes – primary screen (AID 1063);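 note: promastigotes grown with compound for 44 hours at 28 °C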
Details: Leishmania major promastigotes, resazurin fluorescence viability; at 10 µM; hits give high values
With `CN1CCN(C(=O)/C(=C\c2ccc3c(c2)OCO3)NC(=O)c2cccs2)CC1` the inhibition was -8.78%. `COc1ccccc1CNC(=O)COc1ccc(C)nc1[N+](=O)[O-]` gave an inhibition of 0.88%. `Cc1ccc(C2NC(C(=O)O)CS2)cc1` (stereo not given) gave an inhibition of -9.29%. With `Cc1ccccc1N/C(SCc1ccc(Cl)cc1)=C(/C#N)C(N)=O` the inhibition was 25.8%. With `c1ccc(CCn2nnnc2CN2CCN(C3CCCC3)CC2)cc1` the inhibition was 85.5% (active). With `N#C/C(=C/c1cccc([N+](=O)[O-])c1)c1nnc2n1CCCCC2` the inhibition was 81.3% (active). Compound `CCOC(=O)c1cnc2c(c(C)nn2CC)c1Cl` has an inhibition of 6%. `CCOc1cc(NC(=S)NCCCOC)c(OCC)cc1NC(=O)c1ccco1` showed an inhibition of 36.4%. `CC(C)c1nc(-c2ccccn2)no1` gave an inhibition of -3.52%. Work on `Cc1nnc(NC(=O)/C=C/c2ccco2)s1` yielded an inhibition of 21.5%. Work on `Cc1ccc(NC(=O)CC(=O)Nc2ccc(C)cc2)cc1` yielded an inhibition of -5.48%. For `COC(=O)c1ccc(CN2CCC(CO)(Cc3ccc(OC)cc3)CC2)cc1`, the inhibition was 86.4% (active). With `Cc1ccc(NC(=O)NC2CCCCC2)cc1S(=O)(=O)N1CCOCC1` the inhibition was 27.4%. `CCOCC(=O)Nc1ncc(S(=O)(=O)c2ccc([N+](=O)[O-])cc2)s1` showed an inhibition of 20.7%. Compound `CN1CCN(C(c2cc3cc4c(cc3[nH]c2=O)OCCO4)c2nnnn2C2CCCC2)CC1` (stereo not given) has an inhibition of -6.88%. Work on `CCCCN(C(=O)c1ccc(OC(F)(F)F)cc1)c1c(N)n(CCC)c(=O)[nH]c1=O` yielded an inhibition of -4.12%. Work on `COc1ccc(C(=O)COC(=O)c2nn(C)c(=O)c3ccccc23)c(OC)c1` yielded an inhibition of -4.39%. In the case of `CC(Nc1nc(N2CCOCC2)nc2ccccc12)c1ccccc1` (stereo not given), the inhibition is reported as 54.2% (active). With `C/C(=N\NC(=O)c1cc2c(s1)CCC(C)C2)c1cccnc1` (stereo not given) the inhibition was 13%. With `COc1cc(OC)nc(S(C)(=O)=O)n1` the inhibition was -0.01%. In the case of `NS(=O)(=O)c1ccc(NC(=S)NC(=O)c2cccc(Br)c2)cc1`, the inhibition is reported as 1.9%. In the case of `CCc1ccc(CN(C)C(=O)CCc2nnc(-c3ccc(-c4ccccc4)cc3)o2)nc1`, the inhibition is reported as 25.8%. With `CCC(=O)c1ccc(OCC(O)CN2C(=O)NC(C)(C)C2=O)cc1` (stereo not given) the inhibition was -2.21%. Work on `Cc1ccc2[nH]c(=O)c(CC=C(Cl)Cl)c(C)c2c1` yielded an inhibition of 5.81%. For `CN1C(=O)/C(=N/OC(=O)c2ccccc2Br)c2ccccc21`, the inhibition was -16.5%. `Cc1cccc(/C=N/NC(=O)CNc2cccc3ccccc23)n1` gave an inhibition of 1.6%. In the case of `O=C(CCCCCn1c(=O)[nH]c2ccccc2c1=O)NCCc1c[nH]c2ccccc12`, the inhibition is reported as 97.7% (active). With `COc1ccc(Br)cc1CN1CCN(C(=O)c2cccc(OC)c2OC)CC1` the inhibition was 0.16%. In the case of `COc1cccc(OC)c1C(=O)NC(=S)NCc1ccco1`, the inhibition is reported as 0.66%. With `O=S(=O)(c1ccccc1)N(CC(O)CN1CCCCC1)c1ccccc1` (stereo not given) the inhibition was 45%. In the case of `O=C(/C=C/c1ccc(F)cc1)Nc1cccc(S(=O)(=O)Nc2cccc(C(F)(F)F)c2)c1`, the inhibition is reported as 50.4% (active). `Cc1cc(NC(=O)CSc2nc3cc(Cl)ccc3c(=O)n2Cc2ccco2)no1` showed an inhibition of 4.4%. `COc1ccccc1Nc1nc(N)nc(CN(C)C2CCCCC2)n1` gave an inhibition of 0.98%. For `COc1cccc(CNCCc2c[nH]c3ccccc23)c1OCc1ccccc1F`, the inhibition was 101% (active). `O=C(COC(=O)Cn1cnc2ccccc2c1=O)NCc1ccccc1Cl` showed an inhibition of 1.11%. In the case of `COCCCNC(=S)NC(=O)c1ccc([N+](=O)[O-])cc1`, the inhibition is reported as -8.2%. With `CCS(=O)(=O)N1Cc2ccccc2CC1C(=O)Nc1nc2ccc(F)cc2s1` (stereo not given) the inhibition was 19.1%. With `CC[n+]1c(C)n(-c2ccccc2)c2ccc(NC(C)=O)cc21` the inhibition was 98.2% (active). `COc1ccc2c(c1)C(SCC(=O)NCc1ccccc1)CC(C)(C)O2` (stereo not given) showed an inhibition of -6.83%. In the case of `CCOC(=O)C1=NOC(Cn2cc(C(C)=O)c(=O)[nH]c2=O)C1` (stereo not given), the inhibition is reported as 1.88%. In the case of `CCn1c(SCC(=O)N(C)C2CCS(=O)(=O)C2)nnc1-c1cccs1` (stereo not given), the inhibition is reported as -1.56%. `CC(=O)Nc1ccc(Sc2ccccc2C(=O)N2CCCC2)cn1` showed an inhibition of -4.22%. For `Cc1cc(C)c2c3c(sc2n1)C(c1ccccc1)C(C#N)=C(N)O3` (stereo not given), the inhibition was 100% (active). `COc1ccc(C2=NN(c3ccccc3)C(c3cccs3)C2)cc1` (stereo not given) gave an inhibition of 44.3%. Work on `Cc1nc(N2CCOCC2)sc1C(=O)NN` yielded an inhibition of 7.46%. In the case of `CN1CCN(c2ccc(S(=O)(=O)N3CCCCC3)cc2NC(=O)Cc2ccccc2F)CC1`, the inhibition is reported as 67.6% (active). With `CN1CCN(c2ccc(S(=O)(=O)Nc3ccccc3)cc2[N+](=O)[O-])CC1` the inhibition was 63.2% (active). With `NNc1nc2c(Cl)cccc2s1` the inhibition was 99.1% (active). With `COc1cccc(-n2c(=S)sc3c(=O)n(-c4ccccc4OC)c(SCC4OCCO4)nc32)c1` the inhibition was 19.1%. Work on `Cc1cccc(C)c1NC(=O)Nc1ccccc1-n1ccnc1` yielded an inhibition of -5.13%. `COC(=O)/C(=C1\Oc2ccc(C(C)(C)C)cc2S1)C(F)(F)F` gave an inhibition of -4.31%. Work on `CCNC(=S)Nc1cccc(Cl)c1C` yielded an inhibition of -6.44%. In the case of `Cc1ccc(C2CCN(C(=S)Nc3cccc(Cl)c3)C2)cc1` (stereo not given), the inhibition is reported as 0.88%. With `O=[N+]([O-])c1c(NCCO)cc(Sc2nc3ccccc3s2)c2nonc12` the inhibition was 61.2% (active). In the case of `Cc1cccc(C(=O)N2CCc3c([nH]c4ccccc34)C2CC(C)C)n1` (stereo not given), the inhibition is reported as 31.8%. Compound `Cc1ccc(C(=O)O)cc1N1C(=O)CCCC1=O` has an inhibition of -2.53%. Work on `COc1cc(/C=N/NC(=O)c2cc(C)n(-c3ccc(F)cc3)c2C)cc(OC)c1O` yielded an inhibition of 3.76%. With `COC(=O)c1cccc(N(C(=O)c2ccco2)C(C(=O)NC2CCCC2)c2ccco2)c1` (stereo not given) the inhibition was 51.8% (active). For `Cc1ccc(-c2csc(NC(=O)c3cccs3)n2)cc1`, the inhibition was 3.66%. `CN1CCN(CCCNC(=O)c2cc3c(=O)oc4ccccc4c3s2)CC1` showed an inhibition of 0.79%. In the case of `O=C(c1cn(-c2ccccc2)nc1-c1cccnc1)N1CCCCC1`, the inhibition is reported as -1.11%. With `O=C(NC1CCCCC1)C1CCCN(S(=O)(=O)c2ccc(Br)s2)C1` (stereo not given) the inhibition was 12.5%. Work on `Cc1ccc(C(=O)N/C(=C\c2cccs2)C(=O)NCCc2ccccn2)cc1C` yielded an inhibition of 16.6%. With `CC(=O)c1ccc(N2CCN(S(=O)(=O)c3c(C)[nH]c(=O)[nH]c3=O)CC2)cc1` the inhibition was -5.88%. In the case of `Cc1ccc2nc(-c3cccnc3)c(NC3CCCC3)n2c1`, the inhibition is reported as 63.7% (active). In the case of `CCS(=O)(=O)c1ccc(C(=O)NC)c(Cl)c1Cl`, the inhibition is reported as 2.32%. Work on `CCC(=O)Nc1sc(C(=O)Nc2ccccc2)c(C)c1C(=O)OC` yielded an inhibition of 0.3%. In the case of `CC1CCCN(S(=O)(=O)c2ccc(N(C(=O)c3cnccn3)C(C(=O)NC3CCCCC3)c3cccs3)cc2)C1` (stereo not given), the inhibition is reported as 69.2% (active). With `COc1ccc(Oc2c(Cl)cnn(-c3ccccc3)c2=O)cc1` the inhibition was 59.1% (active). For `Cc1cc(N2CCN(Cc3ccc4c(c3)OCO4)CC2)n2ncnc2n1`, the inhibition was 12.7%. Compound `O=[N+]([O-])c1ccc2oc(-c3cccc(O)c3)nc2c1` has an inhibition of -1.6%. `COc1ccc(CNC(=O)CCCn2nc(C)c([N+](=O)[O-])c2C)cc1` showed an inhibition of -8.33%. `COc1ccc(NC(=O)CSc2nc(C)cs2)cc1` gave an inhibition of 8.18%. Compound `COc1ccccc1C(=O)N1CC2(C)CC1CC(C)(C)C2` (stereo not given) has an inhibition of -5.56%. `CCC(=O)Nc1ccc2nc(C)n(Cc3ccccc3Cl)c(=O)c2c1` showed an inhibition of 4.75%. `O=C(NCc1cccs1)C1CCN(S(=O)(=O)c2ccc(Cl)cc2)CC1` showed an inhibition of -6.16%. Compound `Cc1ccc(OCC(=O)NNC(=S)NCc2ccccc2)cc1` has an inhibition of -2.06%. With `CN(Cc1nc2ccc(F)cc2[nH]1)Cc1nc(CC2CC2)no1` the inhibition was -4.94%. `CCN(C(=O)COC(=O)c1ccc(COc2ccc3c(C)cc(=O)oc3c2)cc1)C1CCS(=O)(=O)C1` (stereo not given) showed an inhibition of -10.4%. For `Cc1cc(Oc2ccc(Cl)cc2)nc(SCC(=O)c2ccccc2)n1`, the inhibition was 95.7% (active). `Cn1c(CCC(=O)Nc2ccccc2F)nnc1SCC(=O)Nc1ccccc1Cl` gave an inhibition of 2.13%. In the case of `COC(=O)c1cc(NC(=O)c2cccnc2)ccc1N1CCOCC1`, the inhibition is reported as -4.83%. Compound `CCCCn1c(=S)[nH]c2ccccc2c1=O` has an inhibition of -2.23%. Work on `CCOC(=O)C1(Cc2cccc(OC)c2)CCN(C(C)COC)CC1` (stereo not given) yielded an inhibition of 2.55%. With `CCN1C(=O)C(CC(=O)Nc2cc(C)ccc2C)SC1=Nc1ccc(S(N)(=O)=O)cc1` (stereo not given) the inhibition was 10.5%. In the case of `COC(=O)C1=C(C)Nc2ncnn2C1c1cccnc1` (stereo not given), the inhibition is reported as -4.12%. In the case of `COc1ccc(/C=N/n2c(C)cc(C)cc2=O)cc1`, the inhibition is reported as -6.47%. In the case of `CNC(=S)N1CCC(NC(=O)C(Cc2ccc(F)cc2)NC(C)=O)CC1` (stereo not given), the inhibition is reported as -5.13%. `Cc1ccc(NC(=O)CNCc2ccccn2)cc1S(=O)(=O)N(C)C` gave an inhibition of 6.73%. Work on `Cc1cccc(-c2ncc(CN3CCC(CO)(CCCc4ccccc4)CC3)cn2)c1` yielded an inhibition of 15.9%. `Cc1ccsc1C1C(C#N)=C(N)OC2=C1C(=O)CC(C)C2` (stereo not given) gave an inhibition of 5.83%. Work on `O=C(O)c1ccc(NC(=O)c2cccs2)cc1` yielded an inhibition of -4.2%. `c1ccc(-c2nnc(N3CCOCC3)c3ccccc23)cc1` showed an inhibition of 14%. In the case of `COc1ccc(-c2nn(-c3ccccc3)cc2/C=N/Nc2ccccn2)cc1OC`, the inhibition is reported as 27.8%. With `O=C(NCCCn1ccnc1)C(=O)c1cn(CC(=O)N2CCCCCC2)c2ccccc12` the inhibition was 10.8%.
